Assay results: PubChem BioAssay (NCATS)
Inconclusive results are not listed. Active and inactive are the calls of the source. Calls come from the whole dose curve; as a rule, active = well fitted cell-killing curve with a large enough effect; inconclusive = small, poorly fitted or top-dose-only effect; inactive = flat fitted curve, though single readings scatter.

Experiment: Cell Viability - LYMP2-019 (AID 973);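 note: 0% = DMSO alone and full effect = 92 µM tetraoctylammonium bromide; nearly all actives have a fitted effect of over 55% in size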
Conditions: LYMP2-019 lymphoblastoid cell line viability; series mostly up to 92.2 µM; activity change, negative = cytotoxicity: at the top concentration
Procedure, shortened: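 AC50 values come from Hill-equation modelling of qHTS concentration-response curves, where viability is measured as luciferase-based ATP luminescence in the lymphoblastoid line after 24 hr compound exposure in complete culture medium.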

Structure (SMILES)	activity change, negative = cytotoxicity	Potency
C=CCc1ccc(OC)c(OC)c1	-5.74% (inactive)	–
C=C(C)C1CC=C(C)C(O)C1 (stereo not drawn)	-5.66% (inactive)	–
CC1=C2[C@H](/C=C(\C)C(=O)O)CC[C@@H](C)[C@H]2CC1	-29.6% (inactive)	–
CCCCCCCCCCCC(=O)O	–	inactive

Experiment: Cell Viability - LYMP2-021 (AID 974);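 note: compound exposure lasts 24 hours at 37 °C; % is set by controls: 0 for no effect and ±100 for the full control effect; nearly all actives have a fitted effect of over 55% in size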
Conditions: LYMP2-021 lymphoblastoid cells viability; series mostly up to 92.2 µM; activity change, negative = cytotoxicity: at the top concentration
Procedure, shortened: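 In qHTS format, compounds are tested against 2500 lymphoblastoid cells per well for 24 h; viable cell number is inferred from ATP-driven luciferase light, and Hill-equation fitting yields AC50 values.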

Structure (SMILES)	activity change, negative = cytotoxicity	Potency
C=CCc1ccc(OC)c(OC)c1	3.78% (inactive)	–
C=C(C)C1CC=C(C)C(O)C1 (stereo not drawn)	-1.85% (inactive)	–
CC1=C2[C@H](/C=C(\C)C(=O)O)CC[C@@H](C)[C@H]2CC1	-11.8% (inactive)	–
CCCCCCCCCCCC(=O)O	–	inactive

Experiment: Cell Viability - LYMP2-025 (AID 976);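 note: plate controls were DMSO only for no effect and tetraoctylammonium bromide control for full effect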
Conditions: LYMP2-025 lymphoblastoid cell viability; series mostly up to 92.2 µM; activity change, negative = cytotoxicity: at the top concentration
Procedure, shortened: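 Luminescent ATP readout after 24 hr treatment of a human lymphoblastoid line (LYMP2-025, 2500 cells/well, 37 C). Reagent developed 30 min at room temperature; AC50 fitted with the Hill equation.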

Structure (SMILES)	activity change, negative = cytotoxicity	Potency
C=CCc1ccc(OC)c(OC)c1	-6.72% (inactive)	–
C=C(C)C1CC=C(C)C(O)C1 (stereo not drawn)	-8.13% (inactive)	–
CC1=C2[C@H](/C=C(\C)C(=O)O)CC[C@@H](C)[C@H]2CC1	-10.5% (inactive)	–
CCCCCCCCCCCC(=O)O	–	inactive

Experiment: Cell Viability - LYMP2-002 (AID 977);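 note: compound exposure lasted 24 h at 37 °C; plate controls were DMSO only for no effect and 92 µM tetraoctylammonium bromide for full effect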
Conditions: LYMP2-002 lymphoblastoid cell viability, qHTS; series mostly up to 92.2 µM; activity change, negative = cytotoxic: at the top concentration
Procedure, shortened: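 Human lymphoblastoid cells (2500/well) in complete medium were preincubated 5 hr at 37 C, then exposed to compounds for 24 hr at 37 C. Intracellular ATP was read by CellTiter-Glo luminescence; AC50 came from Hill-equation concentration-response fits.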

Structure (SMILES)	activity change, negative = cytotoxic	Potency
C=CCc1ccc(OC)c(OC)c1	19.9% (inactive)	–
C=C(C)C1CC=C(C)C(O)C1 (stereo not drawn)	2.46% (inactive)	–
CC1=C2[C@H](/C=C(\C)C(=O)O)CC[C@@H](C)[C@H]2CC1	4.3% (inactive)	–
CCCCCCCCCCCC(=O)O	–	inactive

Experiment: Cell Viability - LYMP2-006 (AID 978); note: % is set by controls: 0 for no effect and ±100 for the full control effect; nearly all actives have a fitted effect of over 60% in size
Conditions: LYMP2-006 lymphoblastoid cell viability, qHTS; series mostly up to 92.2 µM; activity change, negative = cytotoxicity: at the top concentration
Procedure, shortened: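 Human lymphoblastoid cells (LYMP2-006), 2500/well in complete medium, were treated with compound for 24 hr at 37 C. Cellular ATP was read by CellTiter-Glo luminescence after 30 min, and AC50 values came from Hill-equation fits of concentration-response data.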

Structure (SMILES)	activity change, negative = cytotoxicity	Potency
C=CCc1ccc(OC)c(OC)c1	-7.18% (inactive)	–
C=C(C)C1CC=C(C)C(O)C1 (stereo not drawn)	-8.03% (inactive)	–
CC1=C2[C@H](/C=C(\C)C(=O)O)CC[C@@H](C)[C@H]2CC1	-8.17% (inactive)	–
CCCCCCCCCCCC(=O)O	–	inactive

Experiment: Cell Viability - LYMP2-007 (AID 979);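 note: cells exposed to compound for 24 h before reading; 0% = DMSO only and the negative end = 92 µM tetraoctylammonium bromide; nearly all actives have a fitted effect of over 60% in size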
Conditions: LYMP2-007 lymphoblastoid cell viability; series mostly up to 92.2 µM; activity change, negative = cytotoxicity: at the top concentration
Procedure, shortened: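 Measured via luciferase-based ATP quantitation: lymphoblastoid cells, 24 hr compound exposure at 37 C, AC50 from Hill fits.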

Structure (SMILES)	activity change, negative = cytotoxicity	Potency
C=CCc1ccc(OC)c(OC)c1	13.5% (inactive)	–
C=C(C)C1CC=C(C)C(O)C1 (stereo not drawn)	-4.2% (inactive)	–
CC1=C2[C@H](/C=C(\C)C(=O)O)CC[C@@H](C)[C@H]2CC1	-9.58% (inactive)	–
CCCCCCCCCCCC(=O)O	–	inactive

Experiment: Cell Viability - LYMP2-008 (AID 980); note: % is set by controls: 0 for no effect and ±100 for the full control effect; nearly all actives have a fitted effect of over 60% in size
Conditions: LYMP2-008 lymphoblastoid cell viability, qHTS; series mostly up to 92.2 µM; activity change, negative = cytotoxicity: at the top concentration
Procedure, shortened: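 Measured: ATP-dependent luminescence, proportional to viable cell number, in human lymphoblastoid cells treated 24 hr with compound in complete culture medium. Values are AC50s from Hill-equation modelling of qHTS titrations.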

Structure (SMILES)	activity change, negative = cytotoxicity	Potency
C=CCc1ccc(OC)c(OC)c1	-1.54% (inactive)	–
C=C(C)C1CC=C(C)C(O)C1 (stereo not drawn)	-16.9% (inactive)	–
CC1=C2[C@H](/C=C(\C)C(=O)O)CC[C@@H](C)[C@H]2CC1	-15.9% (inactive)	–
CCCCCCCCCCCC(=O)O	–	inactive

Experiment: Cell Viability - LYMP2-010 (AID 981); note: % is set by controls: 0 for no effect and ±100 for the full control effect; nearly all actives have a fitted effect of over 55% in size
Conditions: LYMP2-010 lymphoblastoid cell viability, qHTS; series mostly up to 92.2 µM; activity, negative = cytotoxicity: at the top concentration
Procedure, shortened: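 This 24 hr viability screen uses LYMP2-010 lymphoblastoid cells, quantifies ATP via luciferase luminescence, and derives AC50 from Hill fits of qHTS concentration-response data.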

Structure (SMILES)	activity, negative = cytotoxicity	Potency
C=CCc1ccc(OC)c(OC)c1	3.43% (inactive)	–
C=C(C)C1CC=C(C)C(O)C1 (stereo not drawn)	-7.24% (inactive)	–
CC1=C2[C@H](/C=C(\C)C(=O)O)CC[C@@H](C)[C@H]2CC1	-26.9% (inactive)	–
CCCCCCCCCCCC(=O)O	–	inactive

Experiment: Cell Viability - LYMP2-012 (AID 982);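 note: cellular ATP by luciferase luminescence where a drop means cytotoxicity; cells exposed to compound for one day before reading; 0% = DMSO only and full loss = 92 µM tetraoctylammonium bromide; nearly all actives have a fitted effect of over 55% in size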
Conditions: LYMP2-012 lymphoblastoid cell viability qHTS; series mostly up to 92.2 µM; activity change, negative = cytotoxicity: at the top concentration

Structure (SMILES)	activity change, negative = cytotoxicity	Potency
C=CCc1ccc(OC)c(OC)c1	1.5% (inactive)	–
C=C(C)C1CC=C(C)C(O)C1 (stereo not drawn)	-3.61% (inactive)	–
CCCCCCCCCCCC(=O)O	–	inactive

Experiment: Cell Viability - LYMP2-014 (AID 983);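 note: plate controls were DMSO only for no effect and 92 µM tetraoctylammonium bromide for full effect; nearly all actives have a fitted effect of over 50% in size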
Conditions: LYMP2-014 lymphoblastoid cells, viability qHTS; series mostly up to 92.2 µM; activity change, negative = cytotoxicity: at the top concentration
Procedure, shortened: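 Quantitative HTS in lymphoblastoid cells: 24 hr compound exposure, then CellTiter-Glo ATP luminescence. Positive control was tetraoctylammonium bromide, 6.4pM to 92 uM.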

Structure (SMILES)	activity change, negative = cytotoxicity	Potency
C=C(C)C1CC=C(C)C(O)C1 (stereo not drawn)	0.724% (inactive)	–
CC1=C2[C@H](/C=C(\C)C(=O)O)CC[C@@H](C)[C@H]2CC1	-2.79% (inactive)	–
CCCCCCCCCCCC(=O)O	–	inactive
